Records with an inconclusive call do not appear. A call without a number means that no potency is given here. Unmarked numbers belong to inactive results. Active and inactive are the calls of the source. The call rests on the fitted dose curve; in most records, active means well fitted inhibition curve with a large enough effect in the repeat runs; inconclusive means weak or mixed curves; inactive means no such curve, though single readings can be large or run the other way.
Columns and labels:
[1] = target: Cytochrome P450 3A4 (Homo sapiens) (UniProt P08684); test: Cytochrome P450 family 3 subfamily A member 4 (CYP3A4) small molecule antagonists: luciferase qHTS assay (AID 1645841); further: nearly all actives have a fitted effect of over 45% in size
How it was run: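 P450-Glo CYP3A4 enzyme with proluciferin substrate preincubated 10 min with compound at room temperature, then NADPH regeneration 1 h. Luciferin detection reagent added for 20 min; luminescence recorded. Ketoconazole positive control.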

[2] = target: Cytochrome P450 2C9 (Homo sapiens) (UniProt P11712); test: Cytochrome P450 family 2 subfamily C member 9 (CYP2C9) small molecule antagonists: luciferase biochemical (cell-free) qHTS assay (AID 1645842); further: potency means the concentration at half of the fitted maximal effect; nearly all actives have a fitted effect of over 55% in size
How it was run: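 Luminescence, after 20 min with luciferin detection reagent, reflected CYP2C9 turnover during a 1 h NADPH-driven reaction at 37C. Enzyme-substrate mix contained 0.4% bovine serum albumin and was preincubated with compound 10 min at room temperature.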

Cytochrome P450 3A4 (Homo sapiens), sequence (P08684 whole entry, looked up): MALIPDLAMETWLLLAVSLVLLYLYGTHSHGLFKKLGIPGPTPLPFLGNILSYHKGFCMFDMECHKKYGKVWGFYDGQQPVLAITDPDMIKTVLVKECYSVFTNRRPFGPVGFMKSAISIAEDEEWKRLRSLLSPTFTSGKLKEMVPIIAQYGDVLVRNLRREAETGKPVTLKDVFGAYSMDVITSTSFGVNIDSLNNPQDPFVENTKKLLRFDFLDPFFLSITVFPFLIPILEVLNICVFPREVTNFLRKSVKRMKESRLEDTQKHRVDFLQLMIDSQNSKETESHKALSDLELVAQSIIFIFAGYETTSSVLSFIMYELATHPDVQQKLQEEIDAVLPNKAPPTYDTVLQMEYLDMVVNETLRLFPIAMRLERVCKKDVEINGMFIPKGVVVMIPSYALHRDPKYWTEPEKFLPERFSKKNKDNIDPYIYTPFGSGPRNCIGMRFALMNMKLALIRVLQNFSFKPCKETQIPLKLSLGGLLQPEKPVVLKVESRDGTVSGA
Cytochrome P450 2C9 (Homo sapiens), sequence (P11712 whole entry, looked up): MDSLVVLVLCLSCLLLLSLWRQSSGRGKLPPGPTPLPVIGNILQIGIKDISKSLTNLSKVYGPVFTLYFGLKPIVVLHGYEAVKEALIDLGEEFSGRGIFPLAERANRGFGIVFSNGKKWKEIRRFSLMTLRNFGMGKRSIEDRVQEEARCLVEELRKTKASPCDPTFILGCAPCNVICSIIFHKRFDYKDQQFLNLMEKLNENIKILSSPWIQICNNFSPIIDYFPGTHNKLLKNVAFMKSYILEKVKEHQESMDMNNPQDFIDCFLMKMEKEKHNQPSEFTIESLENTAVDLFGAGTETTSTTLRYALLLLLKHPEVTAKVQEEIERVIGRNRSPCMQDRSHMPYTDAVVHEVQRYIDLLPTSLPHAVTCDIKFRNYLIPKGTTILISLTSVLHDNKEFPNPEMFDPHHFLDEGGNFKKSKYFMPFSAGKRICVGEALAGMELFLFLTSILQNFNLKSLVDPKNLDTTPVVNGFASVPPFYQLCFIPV

| SMILES | Potency [1] | Potency [2] |
| --- | --- | --- |
| Cc1nc2c(-c3ccccc3)c(C)[nH]n2c(=O)c1Cc1ccc(Br)cc1 | inactive |  |
| CCC(Sc1nc2nccnc2c(=O)n1Cc1ccc(C)cc1)C(=O)NC1CCCCC1 (configuration not stated) |  | 9.52 µM (active) |

Source: PubChem BioAssay (NCATS)
